Assay results reported in PubChem BioAssay (NCATS).
Results filed as inconclusive are left out. The source made the active and inactive calls. The call rests on the fitted dose curve; in most records, active means well fitted inhibition curve with a large enough effect; inconclusive means small, poorly fitted or top-dose-only effect; inactive means flat fitted curve, though single readings scatter.

Tests used:
[1] = qHTS profiling for inhibitors of Plasmodium falciparum proliferation (AID 504749);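 further: 0% = DMSO vehicle and full inhibition = artemisinin control; nearly all actives have a fitted effect of over 60% in size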; conditions: P. falciparum in erythrocytes, SYBR Green DNA, 72 h
Outline: (§1)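 Readout was DNA-dye fluorescence from lysed cultures, ex 485/em 535 nm. Parasitized red cells had grown 72 h with compound; data scaled between 0.29 uM artemisinin and DMSO wells and corrected using vehicle-only plates.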

3D7 = test: as above; conditions: P. falciparum in erythrocytes, SYBR Green DNA, 72 h; series mostly up to 28.7 µM
Outline: as §1

7G8 = test: as above; conditions: P. falciparum in erythrocytes, SYBR Green DNA, 72 h; series mostly up to 28.7 µM
Outline: as §1

AA1029 = test: as above; conditions: P. falciparum in erythrocytes, SYBR Green DNA, 72 h; series mostly up to 28.7 µM
Outline: as §1

AS120 = test: as above; conditions: P. falciparum in erythrocytes, SYBR Green DNA, 72 h; series mostly up to 28.7 µM
Outline: as §1

ATS189 = test: as above; conditions: P. falciparum in erythrocytes, SYBR Green DNA, 72 h; series mostly up to 28.7 µM
Outline: as §1

ATS95 = test: as above; conditions: P. falciparum in erythrocytes, SYBR Green DNA, 72 h; series mostly up to 28.7 µM
Outline: as §1

C2A = test: as above; conditions: P. falciparum in erythrocytes, SYBR Green DNA, 72 h; series mostly up to 28.7 µM
Outline: as §1

CP185 = test: as above; conditions: P. falciparum in erythrocytes, SYBR Green DNA, 72 h; series mostly up to 28.7 µM
Outline: as §1

CP191 = test: as above; conditions: P. falciparum in erythrocytes, SYBR Green DNA, 72 h; series mostly up to 28.7 µM
Outline: as §1

CP192 = test: as above; conditions: P. falciparum in erythrocytes, SYBR Green DNA, 72 h; series mostly up to 28.7 µM
Outline: as §1

CP194 = test: as above; conditions: P. falciparum in erythrocytes, SYBR Green DNA, 72 h; series mostly up to 28.7 µM
Outline: as §1

CP201 = test: as above; conditions: P. falciparum in erythrocytes, SYBR Green DNA, 72 h; series mostly up to 28.7 µM
Outline: as §1

CP203 = test: as above; conditions: P. falciparum in erythrocytes, SYBR Green DNA, 72 h; series mostly up to 28.7 µM
Outline: as §1

CP211 = test: as above; conditions: P. falciparum in erythrocytes, SYBR Green DNA, 72 h; series mostly up to 28.7 µM
Outline: as §1

CP215 = test: as above; conditions: P. falciparum in erythrocytes, SYBR Green DNA, 72 h; series mostly up to 28.7 µM
Outline: as §1

CP217 = test: as above; conditions: P. falciparum in erythrocytes, SYBR Green DNA, 72 h; series mostly up to 28.7 µM
Outline: as §1

CP237 = test: as above; conditions: P. falciparum in erythrocytes, SYBR Green DNA, 72 h; series mostly up to 28.7 µM
Outline: as §1

CP238 = test: as above; conditions: P. falciparum in erythrocytes, SYBR Green DNA, 72 h; series mostly up to 28.7 µM
Outline: as §1

[2] = at 28.7 µM (top of the series), parasite line A
[3] = at 28.7 µM (top of the series), parasite line B

Cc1ccc(S(=O)(=O)NC(=O)NC2CCCCC2)cc1
inactive: activity, negative = inhibition [1, 2] -9.84% | activity, negative = inhibition [1, 3] 5.26% | Potency (3D7) | Potency (7G8) | Potency (AA1029) | Potency (AS120) | Potency (ATS189) | Potency (ATS95) | Potency (C2A) | Potency (CP185) | outcome (CP191) | outcome (CP192) | outcome (CP194) | outcome (CP201) | Potency (CP203) | outcome (CP211) | Potency (CP215) | outcome (CP217) | Potency (CP237) | Potency (CP238)

O=C(O)Cc1ccc(CCNS(=O)(=O)c2ccc(Cl)cc2)cc1
inactive: activity, negative = inhibition [1, 2] 5.99% | activity, negative = inhibition [1, 3] -5.95% | Potency (3D7) | Potency (7G8) | Potency (AA1029) | Potency (AS120) | Potency (ATS189) | Potency (ATS95) | Potency (C2A) | Potency (CP185) | outcome (CP191) | outcome (CP192) | outcome (CP194) | outcome (CP201) | Potency (CP203) | outcome (CP211) | Potency (CP215) | outcome (CP217) | Potency (CP237) | Potency (CP238)

Cc1ccccc1N=Nc1ccc(N=Nc2c(O)ccc3ccccc23)c(C)c1
inactive: activity, negative = inhibition [1, 2] 3.72% | activity, negative = inhibition [1, 3] 9.83% | Potency (3D7) | Potency (7G8) | Potency (AA1029) | Potency (AS120) | Potency (ATS189) | Potency (ATS95) | Potency (C2A) | Potency (CP185) | outcome (CP191) | outcome (CP192) | outcome (CP194) | outcome (CP201) | Potency (CP203) | outcome (CP211) | Potency (CP215) | outcome (CP217) | Potency (CP237) | Potency (CP238)

CN1CCCN=C1COC(=O)C(O)(c1ccccc1)C1CCCCC1 (stereo not given)
inactive: activity, negative = inhibition [1, 2] 2.78% | activity, negative = inhibition [1, 3] -4.74% | Potency (3D7) | Potency (7G8) | Potency (AA1029) | Potency (AS120) | Potency (ATS189) | Potency (ATS95) | Potency (C2A) | Potency (CP185) | outcome (CP191) | outcome (CP192) | outcome (CP194) | outcome (CP201) | Potency (CP203) | outcome (CP211) | Potency (CP215) | outcome (CP217) | Potency (CP237) | Potency (CP238)

O=C(OOC(=O)c1ccccc1)c1ccccc1
inactive: activity, negative = inhibition [1, 2] -10.4% | activity, negative = inhibition [1, 3] 7.71% | Potency (3D7) | Potency (7G8) | Potency (AA1029) | Potency (AS120) | Potency (ATS189) | Potency (ATS95) | Potency (C2A) | Potency (CP185) | outcome (CP191) | outcome (CP192) | outcome (CP194) | outcome (CP201) | Potency (CP203) | outcome (CP211) | Potency (CP215) | outcome (CP217) | Potency (CP237) | Potency (CP238)

NC(=O)NS(=O)(=O)c1ccc(N)cc1
inactive: activity, negative = inhibition [1, 2] -1.96% | activity, negative = inhibition [1, 3] 15.9% | Potency (3D7) | Potency (7G8) | Potency (AA1029) | Potency (AS120) | Potency (ATS189) | Potency (ATS95) | Potency (C2A) | Potency (CP185) | outcome (CP191) | outcome (CP192) | outcome (CP194) | outcome (CP201) | Potency (CP203) | outcome (CP211) | Potency (CP215) | outcome (CP217) | Potency (CP237) | Potency (CP238)

CCN(CC)C(=O)c1cccc(C)c1
inactive: activity, negative = inhibition [1, 2] 7.82% | activity, negative = inhibition [1, 3] 6.22% | Potency (3D7) | Potency (7G8) | Potency (AA1029) | Potency (AS120) | Potency (ATS189) | Potency (ATS95) | Potency (C2A) | Potency (CP185) | outcome (CP191) | outcome (CP192) | outcome (CP194) | outcome (CP201) | Potency (CP203) | outcome (CP211) | Potency (CP215) | outcome (CP217) | Potency (CP237) | Potency (CP238)

O=C(Cn1ccnc1[N+](=O)[O-])NCCO
inactive: activity, negative = inhibition [1, 2] 4.18% | activity, negative = inhibition [1, 3] -2.11% | Potency (3D7) | Potency (7G8) | Potency (AA1029) | Potency (AS120) | Potency (ATS189) | Potency (ATS95) | Potency (C2A) | Potency (CP185) | outcome (CP191) | outcome (CP192) | outcome (CP194) | outcome (CP201) | Potency (CP203) | outcome (CP211) | Potency (CP215) | outcome (CP217) | Potency (CP237) | Potency (CP238)

CCc1cccc(CC)c1NC(=O)CN(CC(=O)O)CC(=O)O
inactive: activity, negative = inhibition ([1]; at 12.8 µM (top of the series), parasite line A) 1.37% | activity, negative = inhibition ([1]; at 12.8 µM (top of the series), parasite line B) 6.7% | Potency (3D7) | Potency (7G8) | Potency (AA1029) | Potency (AS120) | Potency (ATS189) | Potency (ATS95) | Potency (C2A) | Potency (CP185) | outcome (CP191) | outcome (CP192) | outcome (CP194) | outcome (CP201) | Potency (CP203) | outcome (CP211) | Potency (CP215) | outcome (CP217) | Potency (CP237) | Potency (CP238)

NS(=O)(=O)c1ccc(C(=O)O)cc1
inactive: activity, negative = inhibition [1, 2] 18.9% | activity, negative = inhibition [1, 3] 11.1% | Potency (3D7) | Potency (7G8) | Potency (AA1029) | Potency (AS120) | Potency (ATS189) | Potency (ATS95) | Potency (C2A) | Potency (CP185) | outcome (CP191) | outcome (CP192) | outcome (CP194) | outcome (CP201) | Potency (CP203) | outcome (CP211) | Potency (CP215) | outcome (CP217) | Potency (CP237) | Potency (CP238)

O=C(NCN1CCOCC1)c1cnccn1
inactive: activity, negative = inhibition [1, 2] -8.14% | activity, negative = inhibition [1, 3] 11.7% | Potency (3D7) | Potency (7G8) | Potency (AA1029) | Potency (AS120) | Potency (ATS189) | Potency (ATS95) | Potency (C2A) | Potency (CP185) | outcome (CP191) | outcome (CP192) | outcome (CP194) | outcome (CP201) | Potency (CP203) | outcome (CP211) | Potency (CP215) | outcome (CP217) | Potency (CP237) | Potency (CP238)

Nc1ncnc2c1ncn2[C@@H]1O[C@H](COP(=O)(O)O)[C@@H](O)[C@H]1O
inactive: activity, negative = inhibition [1, 2] -10.7% | activity, negative = inhibition [1, 3] 4.33% | Potency (3D7) | Potency (7G8) | Potency (AA1029) | Potency (AS120) | Potency (ATS189) | Potency (ATS95) | Potency (C2A) | Potency (CP185) | outcome (CP191) | outcome (CP192) | outcome (CP194) | outcome (CP201) | Potency (CP203) | outcome (CP211) | Potency (CP215) | outcome (CP217) | Potency (CP237) | Potency (CP238)

CC(=O)Nc1ccc(OCCOCCOc2ccc(NC(C)=O)cc2)cc1
inactive: activity, negative = inhibition [1, 2] 6.75% | activity, negative = inhibition [1, 3] 13% | Potency (3D7) | Potency (7G8) | Potency (AA1029) | Potency (AS120) | Potency (ATS189) | Potency (ATS95) | Potency (C2A) | Potency (CP185) | outcome (CP191) | outcome (CP192) | outcome (CP194) | outcome (CP201) | Potency (CP203) | outcome (CP211) | Potency (CP215) | outcome (CP217) | Potency (CP237) | Potency (CP238)
